Measurements taken from PubChem BioAssay AID504454 (NMMLSC, 2011).
In all, about 340,000 compounds went through this assay and about 1,400 (0.41%) were called active. The full list was thinned out, with actives kept by preference. A number with no mark means an inactive call.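 Rule for the calls: active = response above a set limit, near 3 SD of response in nonfluorescent compounds (cut at about 42% in these data); inactive = the rest.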

Each molecule was assayed against Beta-2 adrenergic receptor (Homo sapiens) (UniProt P07550) (assay: beta2AR agonists driving receptor internalization, primary screen, cell-based, FAP fluorogen, flow cytometry (AID 504454)). Conditions: Am2.2-beta2AR cells, hits give high values, concentration not given here.
Sequence of Beta-2 adrenergic receptor (Homo sapiens) (P07550 whole entry, looked up): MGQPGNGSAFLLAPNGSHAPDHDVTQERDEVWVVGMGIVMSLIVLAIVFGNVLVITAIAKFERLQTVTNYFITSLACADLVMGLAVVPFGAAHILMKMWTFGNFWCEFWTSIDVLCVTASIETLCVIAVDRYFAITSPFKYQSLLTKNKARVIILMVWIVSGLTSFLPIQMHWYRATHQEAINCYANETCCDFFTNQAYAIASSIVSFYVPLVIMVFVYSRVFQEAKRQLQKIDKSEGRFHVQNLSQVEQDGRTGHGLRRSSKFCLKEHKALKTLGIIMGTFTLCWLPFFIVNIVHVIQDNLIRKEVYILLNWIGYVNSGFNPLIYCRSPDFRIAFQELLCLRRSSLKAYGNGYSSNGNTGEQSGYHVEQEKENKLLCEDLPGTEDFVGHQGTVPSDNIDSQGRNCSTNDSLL
In the case of `O=C1NC(=O)N(Cc2ccco2)C(=O)/C1=C\c1ccc(-c2ccc(F)cc2)o1`, the response is reported as 47.3% (active). `CCC(=O)c1ccc(OCC(=O)N2CCN(CC(=O)Nc3ccc(C)cc3)CC2)cc1` was tested, and the response was 80.6% (active). In the case of `O=C(N/N=C/c1c(O)n(C2CC2)c(=S)[nH]c1=O)c1ccccc1Cl`, the response is reported as -2.3%. `CCN(N=Nc1nonc1OC)c1nonc1OC` was tested, and the response was -1.92%. In the case of `Cc1c(Oc2cc(NN3CCCCC3)c([N+](=O)[O-])cc2[N+](=O)[O-])cccc1[N+](=O)[O-]`, the response is reported as -2.15%. For `O=C1NC(=O)N(CCc2ccc(F)cc2)C(=O)/C1=C/C=C/c1ccccc1`, the response was 18.2%. With `CCc1ccc(OCC(=O)N2CCN(CC(=O)Nc3ccccc3Cl)CC2)cc1` the response was 1.84%. Work on `CCC(=O)CC(c1ccc([N+](=O)[O-])cc1)c1c(O)c2ccccc2oc1=O` (stereo not given) yielded a response of 8.6%. Molecule `COc1ccc(C(=O)CC2C(=O)N(C)C(=O)N(C)C2=O)cc1` has a response of 8.45%. In the case of `Cc1ccc2c(c1)C1CN(C)CCC1N2C(=O)Cn1nnc(-c2ccccc2F)n1` (stereo not given), the response is reported as 3.52%. `CN1CCC[C@@H]1CCO[C@](C)(c1ccccc1)c1ccc(Cl)cc1` showed a response of 7.46%. `O=C1NC(=O)C(CCc2ccccn2)(Cc2cccc(Cl)c2Cl)C(=O)N1c1ccc(Br)cc1` (stereo not given) was tested, and the response was 51.1% (active). For `NC(=O)Nc1cccc(C(F)(F)F)c1`, the response was -1.13%. Molecule `O=C(N/N=C/c1c(O)n(Cc2ccccc2)c(=O)[nH]c1=O)c1ccccc1` has a response of -4.99%. In the case of `Cc1ccc(C(C)C)c(OCC(=O)N2CCN(CC(=O)N3CCOCC3)CC2)c1`, the response is reported as 1.49%. For `C[C@]12CCC3C(CC[C@H]4[C@H](O)[C@H](O)CC[C@]34C)C1CCC2=O` (stereo not given in full), the response was 0.88%. `Cc1ccc(N2C(=O)NC(=O)C(CCc3ccncc3)(Cc3cccc(Cl)c3Cl)C2=O)cc1` (stereo not given) showed a response of -11.4%. `COc1ccc(N2C(=O)/C(=C/c3ccco3)C(=O)NC2=S)cc1` gave a response of 11.6%. Work on `CCCC(C)n1[nH]c(=O)c2c1NC(=O)CSC2c1ccc(OC)c(OC)c1` (stereo not given) yielded a response of -2.18%. For `O=C(N/N=C/c1c(O)n(C2CC2)c(=S)[nH]c1=O)c1ccccc1`, the response was 88.2% (active).
